From PubChem
Luc counter: blocks Kinase-Glo luciferase, a counter-screen artifact | hit rate 0.28% among 200,000 | Kinase-Glo luciferase, ATP luminescence, 8 min | Q27757 | Potency, µM (doses to about 38.3 µM), for the others: at the highest dose activity change, negative = inhibition, hits mostly inhibitors; note: nearly all actives have a fitted effect of over 60% in size
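Compounds were added to a substrate mix at pH 7.2 (50 mM imidazole, 10 uM ATP, within the enzyme's linear range), followed by Kinase-Glo detection reagent; luminescence was measured after 8 minutes at ambient temperature.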
RORg inh: inhibitors of mouse ROR gamma transcriptional activity; Potency, µM (series often up to 53.6 µM), without a hit: at the top dose activity change, negative = inhibition, actives largely listed as inhibitors; Drosophila S2 Gal4-RORgamma UAS-luciferase reporter, 20 h; hit rate 5.4% among 310,000; note: nearly all actives have a fitted effect of over 60% in size
Target sequence (P51450 whole entry, looked up, the tested form may be a part): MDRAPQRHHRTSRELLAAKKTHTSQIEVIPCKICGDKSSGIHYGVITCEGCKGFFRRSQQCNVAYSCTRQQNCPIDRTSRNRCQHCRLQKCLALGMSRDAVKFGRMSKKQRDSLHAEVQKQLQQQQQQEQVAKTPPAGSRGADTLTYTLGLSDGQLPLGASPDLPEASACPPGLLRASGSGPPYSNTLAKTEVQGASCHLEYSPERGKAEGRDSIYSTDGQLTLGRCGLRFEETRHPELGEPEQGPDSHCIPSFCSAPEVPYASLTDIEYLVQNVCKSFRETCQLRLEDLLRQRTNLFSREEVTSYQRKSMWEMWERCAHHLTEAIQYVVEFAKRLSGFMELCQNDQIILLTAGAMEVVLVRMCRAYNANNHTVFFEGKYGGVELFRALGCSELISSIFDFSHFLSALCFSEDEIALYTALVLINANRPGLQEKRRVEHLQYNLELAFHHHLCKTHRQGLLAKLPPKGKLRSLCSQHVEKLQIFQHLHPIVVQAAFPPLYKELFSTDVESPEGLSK
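Stable Schneider cell line, Gal4 DNA-binding domain fused to ROR gamma, UAS-luciferase. Cmpd 1 hr RT → CuSO4 700 uM final → 20 hr RT → luciferase reagent 10 min → luminescence.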
Gal4-VP16 FLuc: Gal4-VP16 reporter inhibition counter-screen; Drosophila S2 Gal4-VP16 UAS-luciferase, luminescence, 20 h; Potency, µM (titrated, usually from 53.6 µM), for inactives: at the top dose activity, negative = inhibition, usual class: inhibitors; hit rate 3.5% among 310,000; AID 2546;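 note: Gal4-VP16 expression switched on by copper sulfate through the metallothionein promoter; nearly all actives have a fitted effect of over 50% in size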
* marks the source's active call; other numbers are inactive results; ? = inconclusive; · = no result given; [ ] = remark or other dose. Hits are enriched below; roughly 6.2% of the tested compounds scored in any of these assays. Calls come from the whole dose curve; as a rule, active = well fitted curve in the direction sought with a large enough effect; inconclusive = small, poorly fitted or top-dose-only effect, or another doubt; inactive = no such curve, though single readings can be large; an effect the other way counts as inactive or inconclusive. % is set by controls: 0 for no effect and ±100 for the full control effect; potency is the fitted concentration of half-maximal effect.

SMILES	Luc counter	RORg inh	Gal4-VP16 FLuc
CC(/C=N/NC(=O)c1cccc(F)c1)=C\c1ccccc1	·	-30.9%	-17.5%
COc1ccc2nc(C)cc(SCC(=O)NNC(=O)COc3cccc4ccccc34)c2c1	1.0%	?	8.91µM*
Cc1cc2oc(=O)cc(CN3CCOCC3)c2c(C)c1Cl	·	-9.9%	1.4%
CCOC(=O)/C(=C\c1ccc(OC)c(OC)c1)C(=O)c1cccnc1	·	-17.8%	-1.6%
CC(=O)Nc1ccc(S(=O)(=O)N2CCC(C(=O)NCCc3c[nH]c4ccccc34)CC2)cc1	·	39.0%	-1.3%
CC(=O)N1CCC(=NNC(=O)c2cccs2)CC1	-6.2%	22.4%	-3.4%
Nc1ccc(F)cc1F	·	-3.4%	-23.6%
CSc1ncccc1C(=O)NNc1cc(Cl)ccc1Cl	·	17.4%	20.2%
COc1cccc([C@@H]2Oc3ccc(OC)cc3/C(=N/O[C@@H](C)CN3CCCCc4nc(C)c(C)cc43)[C@@H]2O)c1	·	-15.4%[10 µM]	10.5%[10 µM]
CN1CCN(S(=O)(=O)c2ccc(NCc3ccc4c(c3)OCO4)nc2)CC1	·	32.3%	-0.8%
Cc1c(C(=O)N2CCC(C)CC2)sc2ncnc(N(C)c3ccccc3)c12	1.3%	?	2.7%
COc1ccccc1-c1ccc2ncnc(N3CCNCC3)c2c1	·	35.5%	13.8%
COCC(=O)N1CCC[C@@]2(CCN(c3ccncc3)C2)C1	-3.2%	-8.3%	2.4%
COc1cccc(NC(=O)NC2CCCCC2C)c1 (stereo unspecified)	5.6%	1.4%	11.4%
O=C(NCCNC(=O)c1cnccn1)c1ccc(Cl)c(Cl)c1	·	7.3%	8.7%
Cc1ccc(NC(=S)NCCN2CCOCC2)cc1C	-1.8%	11.2µM*	-5.9%
Cc1c(C(=O)NC(=S)Nc2ccccc2N2CCCC2)cccc1[N+](=O)[O-]	-1.3%	?	-100.5%
COc1ccc(C(C[N+](=O)[O-])c2c(-c3ccccc3)cc3ccccn23)cc1OC (stereo unspecified)	-5.2%	8.91µM*	?
O=C(CSc1nc2ccccc2s1)Nc1ncccn1	-2.1%	-1.3%	-0.9%
Cn1c(N2CCOCC2)c(/C=N/O)c2ccccc21	-0.4%	-1.1%	6.8%[10 µM]
Cc1ccc(CNC(=O)[C@@H]2C[C@H]2[C@@H](NP(=O)(c2ccccc2)c2ccccc2)c2ccccc2)o1	2.6%	21.6%	-7.7%
O=C(NN=C1c2ccccc2-c2ccccc21)c1cccc(Br)c1	3.0%	1.78µM*	3.16µM*
Cc1ccc(-c2noc(CNC(=O)c3ccc4c(c3)OCO4)n2)cc1	·	25.6%	2.5%
CN(C(=S)NC(=O)c1ccc(Cl)cc1)C1CCCCC1	·	0.316µM*	0.794µM*
O=C(NNS(=O)(=O)c1ccc(F)cc1)c1ccccc1O	·	?	-18.9%
SMILES	Luc counter	RORg inh	Gal4-VP16 FLuc
Cc1cc(C(=O)N2CCN(c3ncccn3)CC2)cs1	-1.2%	7.2%	-3.3%
O=C(Nc1nnc(C2=COCCO2)o1)C1CCCCC1	-2.6%	19.7%	1.1%
O=C(NC(=S)NNC(=O)c1ccco1)c1ccc(Br)cc1	·	12.6µM*	?
CC(C)(C)OC(=O)N1Cc2ccccc2C[C@H]1C(=O)N1CCC[C@H]1C(=O)O	·	3.6%	1.0%
CN(C)c1ccc(/C=N/NC2=NS(=O)(=O)c3ccccc32)cc1	·	3.98µM*	5.62µM*
COC(=O)c1ccc(Sc2nnnn2-c2ccccc2)c([N+](=O)[O-])c1	-2.1%	12.6µM*	?
Cc1ccc(OCCSc2ncccn2)c(C)c1	-7.3%	10µM*	?
CCC1=C(OC(=O)N(CC)CC)N2C(=O)OC(=NCCc3c[nH]c4ccccc34)[C@]2(C)[C@H]2C1=CC[C@H]1C(=O)N(C)C(=O)[C@H]12	-2.2%	?	-1.8%
COC(=O)c1cc(NC(=O)Nc2ccccc2)ccc1Cl	-5.9%	30.1%	-6.2%
CCOC(=O)N/C(N)=N/c1nc2ccccc2s1	-2.4%	?	28.2µM*
CN(C)CCNC(=O)Nc1ccc(F)cc1F	3.2%	4.4%	-3.0%
Cc1ccc(NC(=S)NCC2CCN(C(C)c3ccccc3)C2)cc1C (stereo unspecified)	·	8.91µM*	?
O=C(NCc1ccco1)Nc1ccccc1Cl	-0.4%	?	32.0%
O=C(c1ccc(Br)cc1)N1CCCC1	-7.0%	-1.2%	-1.4%
COC(=O)C(O)C1C(C)(C)C(OC(C)=O)C2CC3=C4CC(=O)OC(c5ccoc5)[C@]4(C)CCC3[C@@]1(C)C2=O (stereo partly specified)	-2.6%	12.6µM*	4.3%
Cc1ccc(-n2c(C)nc3c(cnn3-c3ccc(F)cc3)c2=O)cc1	-1.8%	-23.3%	8.91µM*
N#CCCN(C(=O)COC(=O)CCc1ccccc1)c1ccccc1	·	11.9%	-9.2%
